Compound activity (PubChem)
This is a sample that favours compounds with a hit; in the whole collection about 2.5% have one here.
Cruzain inh noDet: blocks cruzain activity in detergent-free assay | Potency, µM, most hits filed as inhibitors | purified cruzain, Z-FR-AMC fluorescence, no detergent | 200,000 tested, 2.3% active | P25779; note: nearly all actives have a fitted effect of over 40% in size
Target sequence (P25779 123-467 limits assumed): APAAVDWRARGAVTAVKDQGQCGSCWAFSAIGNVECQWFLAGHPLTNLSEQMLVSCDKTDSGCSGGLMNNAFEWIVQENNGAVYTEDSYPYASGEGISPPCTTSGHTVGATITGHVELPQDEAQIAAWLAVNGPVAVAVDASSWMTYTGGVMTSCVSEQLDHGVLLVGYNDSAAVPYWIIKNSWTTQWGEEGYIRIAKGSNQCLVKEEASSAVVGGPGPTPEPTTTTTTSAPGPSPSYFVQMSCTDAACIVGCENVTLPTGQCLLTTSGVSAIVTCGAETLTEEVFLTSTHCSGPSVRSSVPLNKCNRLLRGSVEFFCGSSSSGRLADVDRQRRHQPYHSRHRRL
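Purified cruzain at 1.5 nM, pre-incubated 15 min with compound at room temperature in 100 mM sodium acetate pH 5.5, 5 mM DTT, 0.00005% Triton X-100. Reaction started with 2 uM Z-FR-AMC; AMC fluorescence increase over 60 s gives rate.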
Cruzain Triton: cruzain (T. cruzi) inhibition with detergent | 200,000 tested, 0.43% active | purified cruzain, Z-FR-AMC fluorescence, 0.01% Triton | P25779 | Potency, µM, actives largely listed as inhibitors; note: nearly all actives have a fitted effect of over 40% in size
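Enzyme 1.5 nM, Z-FR-AMC 2 uM, NaOAc 100 mM pH 5.5, DTT 5 mM, Triton X-100 0.01%; 15 min RT compound preincubation; kinetic ex360/em450, 60 s delta.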
Numbers stand for hits; 0 = inactive; ? = inconclusive. Calls come from the whole dose curve; as a rule, active = well fitted curve in the direction sought with a large enough effect; inconclusive = small, poorly fitted or top-dose-only effect, or another doubt; inactive = no such curve, though single readings can be large; an effect the other way counts as inactive or inconclusive.

SMILES	Cruzain inh noDet	Cruzain Triton
O=C(NC(=O)c1cccc(F)c1)Nc1ccc(-c2cc(C(F)(F)F)nn2-c2ccccc2)cc1	0	0
CCn1c(C)c(/C=N/Nc2nc3ccccc3s2)c2ccccc21	12.6µM	0
O=C(NNC(=O)c1cc2cc3ccccc3nc2s1)c1ccc(F)cc1	10µM	?
COc1ccc(N/N=C(/C)c2cnnc(-c3ccccc3)n2)cc1	16µM	0
Cc1ccc(NC(=O)Cn2cnc3onc(-c4ccc(F)cc4)c3c2=O)c(Cl)c1	0	0
CCc1cccc(CC)c1NC(=O)c1cc(S(=O)(=O)N2CCc3ccccc32)cn1C	0	0
O=C(COC(=O)c1c2c(nc3ccccc13)CCCCC2)NCc1ccc2c(c1)OCO2	0	0
CCCCC(=O)Nc1nnc(SCc2cc(=O)n3cc(C)ccc3n2)s1	0	0
CC(=O)N1CCN(S(=O)(=O)c2cccc(C(=O)Nc3nc4c(s3)CCCC4)c2)CC1	?	0
Cc1ccc2c(CC(=O)Nc3ccc(S(=O)(=O)N4CCCCC4C)cc3)coc2c1 (stereo unspecified)	25µM	0
COc1ccc(NC(=O)CCC(=O)c2ccc(-c3ccccc3)cc2)cc1	25µM	0
Fc1ccccc1OCc1nc(-c2ccc(-n3cccc3)cc2)no1	0	0
NC(=S)N/N=C/C=C/c1ccccc1	16µM	25µM
Cc1ccc2c(c1)C(c1ccc([N+](=O)[O-])cc1)=NNC(c1ccc(Br)cc1)=N2	?	0
CC(=O)Nc1ccc(NC(=O)c2ccc3c(c2)CCN3S(=O)(=O)c2ccc(C)cc2)cc1	0	0
CCOc1ccccc1N1C(=O)CC(N(O)c2ccccc2)C1=O (stereo unspecified)	0	0
COc1ccc(NS(=O)(=O)c2ccc(NC(=S)NC(=O)/C=C/c3ccccc3)cc2)nn1	32µM	0
CCOC(=O)c1c(/N=C/c2c(O)n(-c3ccc(F)cc3)c(=S)[nH]c2=O)sc2c1CCCC2	0	0
CC(C)c1ccc(NC(=O)CN2C(=O)COc3ccc(S(=O)(=O)Nc4ccccc4)cc32)cc1	20µM	0
CSc1nc(=O)c2c(n1C)NC(=O)CC2c1cc(F)cc(F)c1 (stereo unspecified)	0	0
COc1ccccc1N1CCN(C(=O)c2cc3c(=O)n(C)c4ccccc4c3s2)CC1	0	0
COc1ccccc1-c1nc(C#N)c(N2CCN(c3cccc(Cl)c3)CC2)o1	?	22.4µM
O=c1c2ccccc2nc(SCc2nc(-c3ccccc3)no2)n1-c1ccc(F)cc1	25µM	0
Cc1ccc2nc3sc(C(=O)Nc4ccc(F)cc4)cc3cc2c1	?	0
CCCSc1nc2c(cnn2-c2ccc(F)cc2)c(=O)[nH]1	0	0
SMILES	Cruzain inh noDet	Cruzain Triton
COc1ccc(S(=O)(=O)N(CCc2ccccc2)CC(=O)NCc2ccccc2)cc1OC	?	0
CCc1noc(-c2ccc(N3CCC(C)CC3)c([N+](=O)[O-])c2)n1	0	0
O=C(NCc1ccccc1Cl)c1ccc(NC(=O)N2CCSc3ncccc32)cc1	?	0
Cc1ccc(N2CC(NC(=O)C3CC3)CC2=O)cc1C (stereo unspecified)	0	0
CCOc1ccccc1/C=N/NC(=O)Cc1csc(Nc2cccc(C(F)(F)F)c2)n1	10µM	0
COc1ccc(C(=O)Nc2ccc(C(=O)OCC(=O)c3ccccc3)cc2)cc1	6.3µM	0
C[C@@]1([C@@H](NC(=O)c2cccs2)c2ccc(-c3ccccc3)cc2)C[C@H]1C1CCCCC1	7.9µM	0
O=C(Nc1cccc(Cl)c1)Nc1ccc(Cl)cn1	25µM	0
c1ccc(CSc2nnc(C3CCNCC3)o2)cc1	0	0
CN(C)c1ccc(/C=N\NC(=S)SCN2C(=O)C3CCC(C)(C2=O)C3(C)C)cc1 (stereo unspecified)	32µM	0
Cc1ccc(CNC(=O)CN(C)S(=O)(=O)c2ccc(Br)s2)cc1	0	0
CCc1nnc(NC(=O)c2ccc(-c3ccc(Cl)cc3)o2)s1	16µM	0
Cc1ccc(/C=C/C(=O)Nc2sc3c(c2C#N)CCCC3)o1	7.94µM	0
COc1cc2c(cc1OC)[C@]13CC[N@+]4(C)CC5=CCO[C@H]6CC(=O)N2[C@@H]1C6[C@@H]5C[C@]34O (stereo partly specified)	0	0
CCOC(=O)c1c(S(=O)(=O)N2CCCC(C(=O)N3CCN(c4cccc(C)c4C)CC3)C2)c(C)n(C)c1C (stereo unspecified)	0	0
CC1c2nc3ccccc3n2C(CC(=O)NCc2ccccn2)C(=O)N1Cc1ccccc1 (stereo unspecified)	13µM	0
O=C(NC(=S)Nc1ccccc1O)c1ccc(-c2ccc(Cl)cc2)o1	16µM	0
Cc1cc(C)c(NC(=O)CCC(=O)N2Cc3ccccc3Oc3ncccc32)c(C)c1	0	0
O=C(Cc1sc(-c2ccccc2Cl)nc1-c1ccccc1)Nc1ccccc1	12.6µM	0
CCN(CC)c1ccccc1	0	0
N#C/C(=C\c1cccc(Oc2ccc(C(F)(F)F)cc2[N+](=O)[O-])c1)c1nc2ccccc2[nH]1	0	0
C#CCn1c(=NC(=O)c2ccc(S(=O)(=O)N3CCCc4ccccc43)cc2)sc2cc(S(N)(=O)=O)ccc21	7.9µM	0
COc1cccc(C2C=C(c3ccc(C)c(C)c3)Nc3nnnn32)c1OC (stereo unspecified)	0	0
CCc1ccc(C(=O)COC(=O)C(NC(=O)C2CCC(C)CC2)C(C)C)cc1 (stereo unspecified)	0	0
O=C1c2cccc3c([N+](=O)[O-])ccc(c23)C(=O)N1c1ccccn1	0	0
SMILES	Cruzain inh noDet	Cruzain Triton
Cc1ccccc1NC(=O)Nc1nnc(N2CCCCCC2)s1	0	0
CCOc1ccc(C2=Nn3c(nnc3-c3ccccc3)SC2)cc1Cl	20µM	0
CCC1Oc2ccccc2N(CC(=O)NCc2ccccc2)C1=O (stereo unspecified)	0	0
CC(NC(=O)CSc1nc(-c2ccccc2F)nc2cc(=O)[nH]n12)c1nc2ccccc2n1C (stereo unspecified)	0	0
CC(C)NC(=O)CCC(=O)N1Cc2ccccc2Oc2ncccc21	0	0
CCC(=O)N1CCCc2cc(S(=O)(=O)Nc3ccc(C)c(C)c3)ccc21	0	0
CC(C)OCCCn1c(=O)c2ccccc2n2c(-c3cc(Cl)ccc3O)nnc12	0	0
CC(=O)c1ccc(OCC(=O)c2cc(C)n(-c3ccc4c(c3)OCO4)c2C)cc1	0	0
COc1cc(OC)cc(N2C(=O)N(Cc3ccc(C(C)(C)C)cc3)c3ccccc3S2(=O)=O)c1	4µM	0
Cc1ccc(C)c(NC(=O)Cn2c(=O)n(Cc3ccco3)c(=O)c3oc4ccccc4c32)c1	0	0
NCCS(=O)O	0	0
O=C(CCNS(=O)(=O)c1ccc2c(c1)CCN2C(=O)C1CC1)Nc1ccc(F)cc1F	0	0
Cc1ccc(C(=O)C(OC(=O)CNS(=O)(=O)c2ccccc2)c2ccccc2)cc1 (stereo unspecified)	32µM	?
CN1CCN(c2ccc(NC(=O)CSc3ccccc3)cc2F)CC1	0	0
CC(C)(C)NC(=O)NC(=O)COC(=O)CNC(=O)c1cccc(F)c1	?	22µM
O=C(/C=C\c1ccc2c(c1)OCO2)Nc1c2c(nn1-c1ccc(Cl)cc1)CSC2	25µM	0
Cc1nn(C(=O)c2ccco2)c(C)c1CN1C(=O)c2ccccc2C1=O	0	0
CC(=O)[C@@H]1[C@H]2[C@H](C(=O)[C@H]3OC[C@@H]2O3)[C@H]2C=Cc3ccccc3N21	?	0
